According to PubChem BioAssay (Tox21):
Results filed as inconclusive are left out. Activity calls are given as the source filed them. Unless noted, calls follow the shape of the dose curve; as a rule, active = well fitted curve in the direction sought with a large enough effect in the repeat runs; inconclusive = weak or mixed curves; inactive = no such curve, though single readings can be large; an effect the other way counts as inactive or inconclusive.

How the values were obtained:
[1] = qHTS assay to identify small molecule antagonists of the estrogen receptor alpha (ER-alpha) signaling pathway using the BG1 cell line in the presence of 0.1 nM 17-beta-estradiol - cell viability counter screen (AID 1259241); also: nearly all actives have a fitted effect of over 40% in size
In short: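 CellTiter-Fluor read (30 min, 37C) on ER-alpha/ERE-luc VM7Luc4E2 cells; 22 hr compound treatment; agonist 0.1 nM E2 final; same-well multiplex.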

[2] = qHTS assay to identify small molecule antagonists of the androgen receptor (AR) signaling pathway using the MDA cell line in the presence of 0.5 nM R1881 - cell viability counter screen (AID 1259242); also: nearly all actives have a fitted effect of over 45% in size
In short: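 Cells seeded at 3,000/well and allowed 5 hr at 37C, 0% CO2 before compound transfer and R1881 (0.5 nM final) addition; 16 hr later, live-cell protease fluorescence indicated cytotoxicity.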

[3] = molecular target: Estrogen receptor (Homo sapiens) (UniProt P03372); test: qHTS assay to identify small molecule antagonists of the estrogen receptor alpha (ER-alpha) signaling pathway using the BG1 cell line in the presence of 0.1 nM 17-beta-estradiol (AID 1259244); also: nearly all actives have a fitted effect of over 50% in size; also: potency is read from the fitted curve at half-maximal effect
Sequence of Estrogen receptor (Homo sapiens) (P03372 whole entry, looked up): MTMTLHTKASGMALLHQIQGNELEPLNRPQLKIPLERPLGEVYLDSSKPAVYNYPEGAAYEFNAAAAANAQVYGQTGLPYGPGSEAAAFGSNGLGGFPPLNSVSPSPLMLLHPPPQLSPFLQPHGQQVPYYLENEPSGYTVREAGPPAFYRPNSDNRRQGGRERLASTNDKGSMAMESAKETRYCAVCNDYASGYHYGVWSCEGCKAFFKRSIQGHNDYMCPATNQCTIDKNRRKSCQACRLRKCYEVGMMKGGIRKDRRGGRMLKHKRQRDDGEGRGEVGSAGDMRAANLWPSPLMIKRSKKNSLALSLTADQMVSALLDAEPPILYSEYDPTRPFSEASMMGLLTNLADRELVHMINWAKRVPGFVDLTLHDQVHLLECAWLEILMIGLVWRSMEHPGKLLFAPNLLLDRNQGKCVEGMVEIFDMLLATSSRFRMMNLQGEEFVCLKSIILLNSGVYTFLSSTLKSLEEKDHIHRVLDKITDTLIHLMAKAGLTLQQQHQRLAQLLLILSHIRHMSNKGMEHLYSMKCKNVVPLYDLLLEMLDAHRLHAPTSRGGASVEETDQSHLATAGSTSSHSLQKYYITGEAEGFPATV
In short: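 Luciferase signal from VM7Luc4E2 ERE-reporter cells, co-dosed with test compound and 0.1 nM final 17beta-estradiol for 22 h, read with ONE-Glo.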

[4] = qHTS assay to identify small molecule HDAC inhibitors (AID 1259364);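 also: wild-type HCT-116 cells with endogenous class I/II HDAC activity; top concentration of the series differs between compounds; nearly all actives have a fitted effect of over 45% in size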
In short: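 HCT-116 wt cells, 1,500/well, overnight attach. Compounds (DMSO) 2 h, 37 °C. HDAC-Glo I/II, 30 min RT. Luminescence.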

[5] = qHTS assay to identify small molecule HDAC inhibitors - cell viability counter screen (AID 1259365); also: series mostly up to about 92 µM; nearly all actives have a fitted effect of over 50% in size
In short: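 To flag cytotoxic hits, 1,500 wild-type HCT-116 cells per well, plated the day before, receive test compounds for 2hr at 37 C before CellTiter-Glo reagent and a luminescence read.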

[6] = qHTS assay to identify small molecule agonists of the sonic hedgehog signaling (Shh) pathway - cell viability counter screen (AID 1259366); also: nearly all actives have a fitted effect of over 50% in size; also: potency is read from the fitted curve at half-maximal effect
In short: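 Fluorescence from CellTiter-Fluor reports live cells in this counter screen. NIH/3T3-derived Gli1-Luc reporter cells receive test compounds for 24hr at 37C; reagent goes in at 23hr.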

[7] = qHTS assay to identify small molecule antagonists of the sonic hedgehog signaling (Shh) pathway - cell viability counter screen (AID 1259367); also: nearly all actives have a fitted effect of over 55% in size; also: potency is read from the fitted curve at half-maximal effect
In short: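 Fluorescence read-out (CellTiter-Fluor, 1 hr at 37C) taken after 23 hr compound treatment of 3T3 Gli1-Luc cells stimulated with conditioned medium. Cells were seeded at 2,000 per well and pre-incubated 4 hr.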

[8] = qHTS assay to identify small molecule agonists of the sonic hedgehog signaling (Shh) pathway (AID 1259368; calls by dose curve;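 also: NIH/3T3-derived 3T3Gli1-Luc cells carrying a stable Gli1-driven firefly luciferase reporter; series mostly up to about 92 µM; nearly all actives have a fitted effect of over 15% in size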)
In short: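 Following a 24 hr incubation with DMSO-dissolved compounds at 37 C, 5% CO2, Gli1-Luc NIH/3T3-derived cells received luciferase reagent for 30 min at room temperature prior to luminescence measurement.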

[9] = qHTS assay to identify small molecule antagonists of the sonic hedgehog signaling (Shh) pathway (AID 1259369; calls by dose curve; also: nearly all actives have a fitted effect of over 45% in size; also: potency is read from the fitted curve at half-maximal effect)
In short: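 Read-out is luminescence from a firefly luciferase gene controlled by the Gli1 response element, in 3T3Gli1-Luc cells pre-incubated 4hr then exposed to compounds and conditioned medium for 24hr.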

[10] = molecular target: Estrogen receptor beta (Homo sapiens) (UniProt Q92731); test: qHTS assay to identify small molecule antagonists of the estrogen receptor beta (ER-beta) signaling pathway (AID 1259378; active = well fitted inhibition curve with a large enough effect in the signal ratio in the repeat runs, not every such curve was filed as active; the % refers to the signal ratio)
Sequence of Estrogen receptor beta (Homo sapiens) (Q92731 whole entry, looked up): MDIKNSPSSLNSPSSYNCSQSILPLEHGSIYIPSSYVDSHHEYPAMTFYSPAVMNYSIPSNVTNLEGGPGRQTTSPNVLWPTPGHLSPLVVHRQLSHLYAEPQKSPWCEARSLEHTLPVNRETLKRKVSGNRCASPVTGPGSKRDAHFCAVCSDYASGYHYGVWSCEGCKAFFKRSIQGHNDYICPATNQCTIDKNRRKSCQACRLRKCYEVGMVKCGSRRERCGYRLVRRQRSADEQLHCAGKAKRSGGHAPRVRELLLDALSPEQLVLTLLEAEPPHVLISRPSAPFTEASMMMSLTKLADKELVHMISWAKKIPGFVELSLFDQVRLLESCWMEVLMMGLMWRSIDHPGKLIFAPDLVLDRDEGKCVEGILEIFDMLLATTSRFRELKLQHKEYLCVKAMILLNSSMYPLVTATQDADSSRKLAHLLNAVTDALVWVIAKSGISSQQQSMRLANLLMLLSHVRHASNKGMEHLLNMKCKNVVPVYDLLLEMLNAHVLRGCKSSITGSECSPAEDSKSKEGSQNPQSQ
In short: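 ER-beta-UAS-bla HEK293T cells in 2% charcoal-stripped FBS medium treated with compound plus 1nM final 17-beta-estradiol for 16 hr at 37C. Beta-lactamase reporter read by FRET substrate fluorescence after 2 hours at room temperature.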

[11] = qHTS assay to identify small molecule agonists of the androgen receptor (AR) signaling pathway in the presence of an antagonist - cell viability counter screen (AID 1259379);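 also: MDA-kb2 human breast cancer cells carrying an MMTV luciferase reporter; series mostly up to about 92 µM; nearly all actives have a fitted effect of over 25% in size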
In short: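 Each compound was tested at 15 concentrations on MDA-kb2 cells in the presence of 3.0uM nilutamide. Viability was measured by CellTiter-Fluor fluorescence after a 16 hr incubation at 37C in a CO2-free atmosphere.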

[12] = qHTS assay to identify small molecule antagonists of the estrogen receptor beta (ER-beta) signaling pathway - cell viability counter screen (AID 1259382); also: series mostly up to about 92 µM; nearly all actives have a fitted effect of over 55% in size
In short: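 CellTiter-Glo ATP luminescence measured after the LiveBLAzer read in the same wells; ER-beta-UAS-bla HEK293T cells, 16 hr compound treatment with 1nM 17-beta-estradiol agonist at 37C, 5% CO2.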

[13] = molecular target: Estrogen receptor (Homo sapiens) (UniProt P03372); test: qHTS assay to identify small molecule agonists of the estrogen receptor alpha (ER-alpha) signaling pathway in the presence of an antagonist (AID 1259383; calls by dose curve; also: top concentration of the series differs between compounds; nearly all actives have a fitted effect of over 15% in size)
In short: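 Luminescent ERE-luciferase reporter, VM7Luc4E2 cells (endogenous ER-alpha); 10.0nM ICI-182,780 final; 15-point compound titration; 22hr at 37C; ONE-Glo, 30min RT.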

[14] = molecular target: Androgen receptor (Homo sapiens) (UniProt P10275); test: qHTS assay to identify small molecule agonists of the androgen receptor (AR) signaling pathway in the presence of an antagonist (AID 1259381; calls by dose curve; also: nearly all actives have a fitted effect of over 15% in size)
Sequence of Androgen receptor (Homo sapiens) (P10275 whole entry, looked up): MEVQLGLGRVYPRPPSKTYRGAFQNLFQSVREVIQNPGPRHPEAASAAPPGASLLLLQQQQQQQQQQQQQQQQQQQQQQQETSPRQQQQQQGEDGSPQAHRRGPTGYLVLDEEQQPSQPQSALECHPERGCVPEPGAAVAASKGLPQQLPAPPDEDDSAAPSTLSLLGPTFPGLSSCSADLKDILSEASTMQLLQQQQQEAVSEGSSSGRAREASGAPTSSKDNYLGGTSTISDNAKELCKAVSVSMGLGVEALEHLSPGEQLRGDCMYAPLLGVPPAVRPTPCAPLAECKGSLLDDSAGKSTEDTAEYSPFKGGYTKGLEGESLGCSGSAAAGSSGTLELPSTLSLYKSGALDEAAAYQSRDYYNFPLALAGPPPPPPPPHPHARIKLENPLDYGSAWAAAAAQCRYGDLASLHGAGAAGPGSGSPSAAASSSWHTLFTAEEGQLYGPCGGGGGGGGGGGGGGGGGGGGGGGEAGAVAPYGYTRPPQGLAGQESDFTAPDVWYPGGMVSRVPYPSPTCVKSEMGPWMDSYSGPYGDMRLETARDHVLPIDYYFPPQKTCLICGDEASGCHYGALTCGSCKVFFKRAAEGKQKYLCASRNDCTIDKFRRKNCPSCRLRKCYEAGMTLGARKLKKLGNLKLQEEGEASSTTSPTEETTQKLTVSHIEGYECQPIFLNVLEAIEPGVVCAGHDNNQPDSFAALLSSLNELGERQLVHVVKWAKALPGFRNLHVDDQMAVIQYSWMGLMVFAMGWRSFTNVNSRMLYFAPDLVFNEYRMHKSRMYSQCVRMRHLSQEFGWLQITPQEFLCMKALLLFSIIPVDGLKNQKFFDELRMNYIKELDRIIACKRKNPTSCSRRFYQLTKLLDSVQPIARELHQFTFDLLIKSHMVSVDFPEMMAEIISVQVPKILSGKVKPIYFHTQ
In short: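 Plated MDA-kb2 cells (3,000/well) were pre-incubated 5hr, given nilutamide (3.0uM final) or buffer, then dosed with compounds in DMSO at 15 concentrations. Luciferase activity was quantified by luminescence after 16hr at 37C.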

[15] = qHTS assay to identify small molecule agonists or antagonists of the thyroid stimulating hormone receptor (TSHR) signaling pathway - wild type cell line counter screen (AID 1259384; calls by dose curve)
In short: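 Wild-type Hek293 cells, 800/well, 18 h at 37C, then compound with Ro20-1724 for 30 min RT. cAMP by HTRF (cAMP-d2/anti-cAMP cryptate), 1 h RT, fluorescence read. 15 concentrations, triplicates.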

[16] = molecular target: Thyrotropin receptor (Homo sapiens) (UniProt P16473); test: qHTS assay to identify small molecule antagonists of the thyroid stimulating hormone receptor (TSHR) signaling pathway (AID 1259385; calls by dose curve; also: nearly all actives have a fitted effect of over 20% in size)
Sequence of Thyrotropin receptor (Homo sapiens) (P16473 whole entry, looked up): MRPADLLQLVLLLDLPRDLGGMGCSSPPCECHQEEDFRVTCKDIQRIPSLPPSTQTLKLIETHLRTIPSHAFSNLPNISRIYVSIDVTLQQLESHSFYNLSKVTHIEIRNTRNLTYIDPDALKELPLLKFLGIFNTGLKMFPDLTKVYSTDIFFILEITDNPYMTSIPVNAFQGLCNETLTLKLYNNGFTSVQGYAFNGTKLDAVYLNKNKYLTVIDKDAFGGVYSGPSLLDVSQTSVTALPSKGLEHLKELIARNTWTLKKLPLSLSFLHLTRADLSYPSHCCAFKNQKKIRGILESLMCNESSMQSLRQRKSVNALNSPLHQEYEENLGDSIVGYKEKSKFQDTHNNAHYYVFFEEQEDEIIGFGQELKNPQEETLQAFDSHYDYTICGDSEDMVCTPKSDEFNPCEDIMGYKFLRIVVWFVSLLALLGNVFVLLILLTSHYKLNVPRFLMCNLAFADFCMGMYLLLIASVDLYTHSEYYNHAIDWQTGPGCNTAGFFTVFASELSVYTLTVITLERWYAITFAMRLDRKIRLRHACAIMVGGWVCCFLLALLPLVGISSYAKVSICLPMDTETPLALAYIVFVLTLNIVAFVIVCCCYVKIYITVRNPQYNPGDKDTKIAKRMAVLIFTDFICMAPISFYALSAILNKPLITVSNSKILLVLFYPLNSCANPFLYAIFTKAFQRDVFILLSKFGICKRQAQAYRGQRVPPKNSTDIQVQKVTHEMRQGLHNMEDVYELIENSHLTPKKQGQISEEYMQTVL
In short: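 TSHR-HEK293 cells (800/well) plated 18 h, then compounds with Ro20-1724 and TSH at 1.5 ng/mL final, 30 min at room temperature. cAMP quantified by HTRF (cAMP-d2/anti-cAMP-cryptate, 1 h); 15 concentrations in triplicate.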

[17] = molecular target: Estrogen receptor beta (Homo sapiens) (UniProt Q92731); test: qHTS assay to identify small molecule agonists of the estrogen receptor beta (ER-beta) signaling pathway (AID 1259377; active = well fitted activation curve with a large enough effect in the signal ratio in the repeat runs, not every such curve was filed as active; the % refers to the signal ratio)
In short: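 Screening used GripTite ER-beta-UAS-bla cells held in 2% charcoal-stripped FBS medium. After overnight (16 hr) compound incubation at 37C, beta-lactamase activity was detected with a FRET substrate by fluorescence.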

[18] = qHTS assay to identify small molecule agonists of the estrogen receptor beta (ER-beta) signaling pathway - cell viability counter screen (AID 1259380); also: nearly all actives have a fitted effect of over 30% in size
In short: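 Compounds dissolved in DMSO were pin-transferred onto ER-beta-UAS-bla HEK293T cells that had settled 6 hr, and exposure ran 16 hr at 37C. Following the reporter read, CellTiter-Glo luminescence after 30 min at room temperature indicated cytotoxicity.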

Measured: Potency

O=c1oc2ccccc2c(O)c1C1CCCc2ccccc21 (centres undefined)
not listed: [14] | [15] | [16] | [17] | [18]
inactive: all other assays above

O=C(N[C@H]1CN2CCC1CC2)c1cc2ccoc2cn1
not listed: [12] | [17] | [18]
inactive: all other assays above

CS(=O)(=O)c1cc(C(F)(F)F)ccc1C(=O)c1cnoc1C1CC1
not listed: [12] | [14] | [15]
inactive: all other assays above

ClCC(Cl)(Cl)Cl
not listed: [9] | [14] | [15] | [16]
inactive: all other assays above

O=CNC(N1CCN(C(NC=O)C(Cl)(Cl)Cl)CC1)C(Cl)(Cl)Cl (centres undefined)
not listed: [16] | [17]
inactive: all other assays above

CCCCc1c(C)nc(NCC)[nH]c1=O
not listed: [12] | [14] | [16]
inactive: all other assays above

CCSC(=O)N(CC)C1CCCCC1
not listed: [10] | [14] | [17] | [18]
inactive: all other assays above

O=C(Oc1ccc(Br)cc1)N1CCN2CCC1CC2
not listed: [10] | [14] | [17]
inactive: all other assays above

Cc1cc(C)c(C(=O)P(=O)(C(=O)c2c(C)cc(C)cc2C)c2ccccc2)c(C)c1
not listed: [9] | [10] | [14] | [16]
inactive: all other assays above

Nc1cc(Cl)ccc1O
active: [6] 59.1 µM | [7] 29.6 µM | [9] 1.67 µM
not listed: [8] | [10] | [12] | [14] | [17] | [18]
inactive: all other assays above

Nc1cnn(-c2ccccc2)c(=O)c1Cl
not listed: [8] | [14] | [17]
inactive: all other assays above

ClC(Cl)Br
not listed: [8] | [10] | [12] | [14] | [16] | [17]
inactive: all other assays above

CC1CN1P(=O)(N1CC1C)N1CC1C (centres undefined)
not listed: [7] | [14] | [15] | [16]
inactive: all other assays above

CC(C)(C)C(=O)C(Oc1ccc(Cl)cc1)n1cncn1 (centres undefined)
not listed: [7] | [14] | [15] | [16]
inactive: all other assays above

O=[N+]([O-])c1ccc(CBr)cc1
not listed: [9] | [10] | [14] | [17]
inactive: all other assays above

CNC(=O)Oc1ccc(N(C)C)c(C)c1
not listed: [7] | [10] | [14] | [16] | [17]
inactive: all other assays above

CCC(C)n1c(=O)[nH]c(C)c(Br)c1=O (centres undefined)
not listed: [8] | [14] | [16]
inactive: all other assays above

CC1(C)CON(Cc2ccccc2Cl)C1=O
not listed: [8] | [9] | [14] | [18]
inactive: all other assays above

Clc1ccccc1N1CCNCC1
not listed: [9] | [18]
inactive: all other assays above

CCCCCCI
not listed: [8] | [15] | [16] | [18]
inactive: all other assays above

CCCCP(CCCC)CCCC
not listed: [9] | [14] | [17] | [18]
inactive: all other assays above

COC(=O)c1ccccc1S(=O)(=O)NC(=O)N(C)c1nc(C)nc(OC)n1
not listed: [9] | [10] | [14] | [15] | [16] | [17]
inactive: all other assays above

Cc1cccc(C#N)c1
not listed: [8] | [14] | [17]
inactive: all other assays above

O=C(NCO)NCO
not listed: [9] | [10] | [14] | [17]
inactive: all other assays above

CC1=C(C(=O)Nc2ccccc2)S(=O)(=O)CCO1
active: [3] 48.5 µM | [6] 21.7 µM | [7] 27.3 µM
not listed: [9] | [10] | [14] | [17]
inactive: all other assays above

CCC(=O)C(CCN(C)C)(c1ccccc1)c1ccccc1
not listed: [8] | [9] | [10] | [12] | [15] | [16] | [17]
inactive: all other assays above
